PubChem BioAssay
Inconclusive results are not listed. The source made the active and inactive calls.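 How the source made its calls, unless noted: active means viability at or below 27.92% in each of two runs, the all-compound median minus 4 SD; inconclusive means no clear call, values can overlap the other calls; inactive means the rest.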

Experiments:
[1] = Her2 expression decrease, cell viability multiplex – SKBR3 breast tumor cells, AlphaScreen, ATP viability, primary screen (AID 461;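 active means Her2 level under about 52% in both replicate screens, with viability over 70% of control, limit read from the data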;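 on Her2 level: lower value means less Her2 protein in the cells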;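 on viability: percent of carrier control wells set as 100% viability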); details: SKBR3 Her2 protein level, 18-24 h, measured here: SKBR3 viability, ATP luminescence, at 10 µM
[2] = target: Receptor tyrosine-protein kinase erbB-2 (Homo sapiens) (UniProt P04626); assay: as above; details: 18-24 h, at 10 µM, stronger effect = lower value
Chain of Receptor tyrosine-protein kinase erbB-2 (Homo sapiens) (P04626 whole entry, looked up): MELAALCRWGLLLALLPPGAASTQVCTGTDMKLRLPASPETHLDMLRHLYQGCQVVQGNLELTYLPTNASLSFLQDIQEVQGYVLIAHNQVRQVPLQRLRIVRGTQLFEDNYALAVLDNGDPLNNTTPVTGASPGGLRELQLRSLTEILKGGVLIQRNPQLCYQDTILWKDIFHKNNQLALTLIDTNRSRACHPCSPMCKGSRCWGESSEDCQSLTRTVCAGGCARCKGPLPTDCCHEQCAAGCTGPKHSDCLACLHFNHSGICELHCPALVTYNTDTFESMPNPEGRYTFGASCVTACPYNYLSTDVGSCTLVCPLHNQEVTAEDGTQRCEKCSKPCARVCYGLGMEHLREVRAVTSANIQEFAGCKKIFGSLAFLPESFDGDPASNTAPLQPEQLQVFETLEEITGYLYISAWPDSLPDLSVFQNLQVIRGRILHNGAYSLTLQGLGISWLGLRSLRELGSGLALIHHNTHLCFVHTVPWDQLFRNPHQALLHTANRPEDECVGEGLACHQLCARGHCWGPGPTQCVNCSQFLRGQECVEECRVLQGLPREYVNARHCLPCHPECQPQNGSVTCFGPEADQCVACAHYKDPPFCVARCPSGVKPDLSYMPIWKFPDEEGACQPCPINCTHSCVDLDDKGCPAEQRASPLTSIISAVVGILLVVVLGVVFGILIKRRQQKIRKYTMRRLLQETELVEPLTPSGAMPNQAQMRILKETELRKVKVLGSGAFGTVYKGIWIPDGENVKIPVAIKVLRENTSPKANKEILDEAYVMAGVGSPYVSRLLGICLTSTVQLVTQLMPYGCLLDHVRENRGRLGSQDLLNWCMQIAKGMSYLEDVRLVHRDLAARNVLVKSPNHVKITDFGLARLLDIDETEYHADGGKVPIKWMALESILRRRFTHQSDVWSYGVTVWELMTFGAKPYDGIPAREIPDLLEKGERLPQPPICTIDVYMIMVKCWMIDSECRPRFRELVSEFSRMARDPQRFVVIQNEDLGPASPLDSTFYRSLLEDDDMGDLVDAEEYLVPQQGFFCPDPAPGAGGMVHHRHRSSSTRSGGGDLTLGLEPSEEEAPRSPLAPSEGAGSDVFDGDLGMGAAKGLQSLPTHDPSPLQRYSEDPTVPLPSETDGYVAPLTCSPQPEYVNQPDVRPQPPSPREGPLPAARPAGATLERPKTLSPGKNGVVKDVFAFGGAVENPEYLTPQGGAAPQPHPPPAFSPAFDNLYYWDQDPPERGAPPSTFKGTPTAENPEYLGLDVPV

[3] = reduced viability of SK-BR-3 breast cancer cells – cell-based, 24 h, human, pilot screen (AID 572;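 active means viability at or below 10% of carrier control in both of two separate runs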;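 further: compound exposure lasted between 18 and 24 h rather than exactly 24 h; 100% = carrier-treated control wells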); details: SK-BR-3 viability, CellTiter-Glo luminescence, at 10 µM, stronger effect = lower value
[4] = HUVEC growth inhibition – cell-based, human, primary screen (AID 575;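 active means viability at or below 30% in both replicate assays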;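 further: 100% = median of untreated cell wells with 0.1% DMSO on each plate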); details: HUVEC proliferation, CellTiter-Glo luminescence, 72 h; at 10 µM; stronger effect = lower value
[5] = H69AR cell proliferation blockers – human, duplicate replicates, primary screen (AID 580;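 active means viability at or under a set limit in both replicates, limit being median viability minus 3 SD, cut at about 48% in these data, passing the limit was not always enough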;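 further: 100% = mean luminescence of untreated wells and 0% = no signal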); details: H69AR lung tumor cells viability, ATP luminescence, 72 h; at 10 µM; stronger effect = lower value
[6] = MRP1 drug-resistance reversers in H69AR cells – cell-based, doxorubicin co-treatment, pilot screen (AID 601;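 active means viability loss from added drug above about 55%, and viability with drug at most 40%, in both replicates, limit read from the data, passing the limit was not always enough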); details: CellTiter-Glo, 72 h, at 10 µM; for differential viability (reversal): stronger effect = higher value
[7] = yeast transport mutant growth inhibition pilot in 384-well plates, post-Golgi transport modulator project (AID 636; in the data active means inhibition above about 31%); details: absorbance 615 nm, about 18 h, stronger effect = higher value
[8] = growth suppression of yeast trafficking mutant, preliminary HTS, modulators of trafficking downstream of Golgi apparatus project, 1536-format plate, OD 615 nm (AID 637; in the data active means inhibition above about 30%); details: yeast transport mutant growth, absorbance 615 nm, 18 h; stronger effect = higher value
[9] = S. cerevisiae growth inhibition in permissive medium (OD615), pilot counter-assay for S. cerevisiae lifespan shortening project, permissive growth control (AID 705;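 active means growth inhibition above 25% in both replicates, a cutoff set 3 SD above the mean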); details: OD615, 24 h, at 10 µM, stronger effect = higher value
[10] = S. cerevisiae growth inhibition in restrictive medium, OD615, pilot screen, restrictive growth control, yeast lifespan reduction project (AID 706;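 active means growth inhibition above a set limit, 3 SD over mean compound inhibition, in both replicates, cut at about 43% in these data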;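 further: modified DeaD lifespan yeast strain shifted to restrictive glucose medium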); details: OD615, 48 h, at 10 µM, stronger effect = higher value
[11] = doxorubicin toxicity protection in MRP-1 cells – H69AR cells, CellTiter-Glo, duplicate, MRP-1 activator project, pilot screen (AID 807;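 active means viability increase at or above a cutoff of the median across tested compounds plus 3 SD, cut at about 8.5% in these data, passing the limit was not always enough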;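 further: compound pretreatment 18-22 h then 72 h combined with doxorubicin; 0% = doxorubicin alone and 100% = vehicle without doxorubicin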); details: H69AR viability with doxorubicin, CellTiter-Glo luminescence; at 10 µM; stronger effect = higher value
[12] = viability of HCT116 without oncogenic beta-catenin – human colon tumor cells, pilot screen (AID 823;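 active means cell viability at or below a set limit in both duplicate runs, the limit being the all-compound median minus 4 SD, cut at about 23% in these data, passing the limit was not always enough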;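 further: 0% = wells killed by 20 µM Hyamine and 100% = untreated DMSO cell wells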); details: HCT116 beta-catenin knockout viability, CellTiter-Glo, 60 h; at 10 µM; stronger effect = lower value
[13] = viability of PTEN-null HCT116 cells – cell-based, HCT116 clonal line, CellTiter-Glo, pilot screen (AID 824); details: HCT116 PTEN-deleted viability, 60 h, at 10 µM, stronger effect = lower value;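 further: 0% = 20 µM Hyamine control and 100% = vehicle cell control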
[14] = RAM pathway blockade in budding yeast – dse1pr::URA3 reporter, 5-FOA selection, pilot screen (AID 869;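 active means inhibition over a set limit, the all-compound mean plus 3 SD, in both replicate runs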;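 further: 0% = DMSO wells with no growth and 100% = 10 µM 1-NA-PP1 with full growth; RAM network block rescues cells from 5-FOA so hits raise OD615 growth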); details: S. cerevisiae dse1pr::URA3 5-FOA growth, OD615, 2 d; at 10 µM; stronger effect = higher value; strain carries analog-sensitive mutant Cbk1 kinase
[15] = RAM signaling pathway blockade in yeast – S. cerevisiae, Pdr1DBD-CYC8 efflux-inhibited sensitized strain, primary screen (AID 1298;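 active means RAM network inhibition above 8.4% in each of two replicates, 3 SD over the compound average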;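 further: 0% = DMSO untreated cells without growth and 100% = 10 µM 1-NA-PP1 full growth; higher means more yeast growth rescued from 5-FOA killing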); details: S. cerevisiae cbk1-as DSE1-URA3 strain, 5-FOA growth OD615, 2 d; at 50 µM; stronger effect = higher value
[16] = H69AR cells + 2 uM doxorubicin, measured here: viability with 2 uM doxorubicin, stronger effect = lower value
[17] = H69AR cells, compound alone cytotoxicity

COc1ccc(NC(=O)CN(c2cc(C)cc(C)c2)S(=O)(=O)c2c(C)noc2C)cc1OC
88.2%: viability [6, 17]
73.6%: viability [6, 16]
inactive: Her2 level [2] 73% | viability [3] 89% | viability [4] 110% | viability [5] 88.2% | differential viability (reversal) ([6]; H69AR cells + 2 uM doxorubicin) 14.6% | inhibition [7] 0.26% | inhibition [8] -1.67% | growth inhibition [9] -9.49% | growth inhibition [10] -4.85% | viability increase [11] -2.49% | viability [12] 89% | viability [13] 92.5% | inhibition [14] 3.25% | RAM network inhibition [15] 5.58%
89%: viability [1]

Cc1ccccc1Cn1cc(/C=N/n2cnnc2)c2ccccc21
inactive: Her2 level [2] 99.5% | viability [3] 100% | viability [4] 68.7% | viability [5] 95.4% | differential viability (reversal) ([6]; H69AR cells + 2 uM doxorubicin) 13.3% | inhibition [7] -2.6% | inhibition [8] 4.83% | growth inhibition [9] 7.88% | growth inhibition [10] 23.3% | viability increase [11] -4.78% | viability [12] 67.8% | viability [13] 61.6% | inhibition [14] 1% | RAM network inhibition [15] -0.25%
100%: viability [1]
95.4%: viability [6, 17]
82%: viability [6, 16]

CCOC(=O)c1ccccc1NC(=O)CSc1nccn1C
108%: viability [6, 17]
89%: viability [1]
inactive: Her2 level [2] 94% | viability [3] 89% | viability [4] 94% | viability [5] 108% | differential viability (reversal) ([6]; H69AR cells + 2 uM doxorubicin) 15.5% | inhibition [7] 0.91% | inhibition [8] -3.44% | growth inhibition [9] -4.88% | growth inhibition [10] 3.13% | viability increase [11] -1.73% | viability [12] 102% | viability [13] 98.2% | inhibition [14] 1.55% | RAM network inhibition [15] 1.28%
92.7%: viability [6, 16]

CCOc1ccc(N(C(C)C(=O)NC2CCCCCC2)S(C)(=O)=O)cc1 (stereo not given)
92.7%: viability [6, 16]
90.5%: viability [1]
inactive: Her2 level [2] 98.5% | viability [3] 90.5% | viability [4] 101% | viability [5] 94.1% | differential viability (reversal) ([6]; H69AR cells + 2 uM doxorubicin) 1.44% | inhibition [7] -2.69% | inhibition [8] -3.83% | growth inhibition [9] -1.18% | growth inhibition [10] -21% | viability increase [11] -2.2% | viability [12] 100% | viability [13] 90.6% | inhibition [14] 2.62% | RAM network inhibition [15] 6.94%
94.1%: viability [6, 17]

CC1CCc2nn(CC(=O)NCCN3CCOCC3)cc2C1 (stereo not given)
97.7%: viability [6, 16]
89.4%: viability [6, 17]
101%: viability [1]
inactive: Her2 level [2] 113% | viability [3] 101% | viability [4] 98.6% | viability [5] 89.4% | differential viability (reversal) ([6]; H69AR cells + 2 uM doxorubicin) -8.26% | inhibition [7] -2.44% | inhibition [8] -2.33% | growth inhibition [9] 2.41% | growth inhibition [10] 6.26% | viability increase [11] 0.93% | viability [12] 108% | viability [13] 101% | inhibition [14] 0.965% | RAM network inhibition [15] 4.43%

Cc1cc(N)n2nc(-c3ccccc3)cc2n1
68.5%: viability [6, 16]
95%: viability [1]
inactive: Her2 level [2] 71% | viability [3] 95% | viability [4] 57.4% | viability [5] 80.1% | differential viability (reversal) ([6]; H69AR cells + 2 uM doxorubicin) 11.5% | inhibition [7] -1.82% | inhibition [8] -0.33% | growth inhibition [9] -14.1% | growth inhibition [10] -13.9% | viability increase [11] -3.46% | viability [12] 65.1% | viability [13] 65.3% | inhibition [14] 1.33% | RAM network inhibition [15] 4.23%
80.1%: viability [6, 17]

CC1=C(C(N)=O)C(c2ccncc2)n2nc(-c3ccccc3Cl)nc2N1 (stereo not given)
96%: viability [1]
86.9%: viability [6, 16]
100%: viability [6, 17]
inactive: Her2 level [2] 96.5% | viability [3] 96% | viability [4] 90.1% | viability [5] 100% | differential viability (reversal) ([6]; H69AR cells + 2 uM doxorubicin) 13.3% | inhibition [7] 0.53% | inhibition [8] -3.11% | growth inhibition [9] -8.2% | growth inhibition [10] 6.52% | viability increase [11] -0.22% | viability [12] 94% | viability [13] 98.8% | inhibition [14] 1.56% | RAM network inhibition [15] -0.11%

Oc1ccc(Cl)cc1-c1cc(-c2ccccc2)n[nH]1
55.5%: viability [1]
inactive: Her2 level [2] 61% | viability [3] 55.5% | differential viability (reversal) ([6]; H69AR cells + 2 uM doxorubicin) -7.55% | inhibition [7] -0.53% | growth inhibition [9] -1.5% | growth inhibition [10] -6.9% | viability increase [11] -7.82% | inhibition [14] 1.59% | RAM network inhibition [15] 8.32%
6.37%: viability [6, 17]
13.9%: viability [6, 16]
active: viability [4] 7.56% | viability [5] 6.37% | inhibition [8] 100% | viability [12] 16% | viability [13] 23.1%

Cc1nn(-c2ccc(F)cc2)c2c1cc(C#N)c1nc3ccccc3n12
80.9%: viability [6, 16]
102%: viability [1]
86.3%: viability [6, 17]
inactive: Her2 level [2] 81% | viability [3] 102% | viability [4] 56.2% | viability [5] 86.3% | differential viability (reversal) ([6]; H69AR cells + 2 uM doxorubicin) 5.42% | inhibition [7] -2.89% | inhibition [8] -2.67% | growth inhibition [9] 1.38% | growth inhibition [10] 8.66% | viability increase [11] -1.92% | viability [12] 95.9% | viability [13] 93.5% | inhibition [14] 0.36% | RAM network inhibition [15] 6.61%

CCOC(=O)C(C)Sc1nnc(Cc2cc(=O)[nH]c(=O)[nH]2)n1-c1ccc(Cl)cc1 (stereo not given)
inactive: Her2 level [2] 96.5% | viability [3] 92.5% | viability [4] 102% | viability [5] 103% | differential viability (reversal) ([6]; H69AR cells + 2 uM doxorubicin) 4.81% | inhibition [7] 1.54% | inhibition [8] 5.5% | growth inhibition [9] -16.5% | growth inhibition [10] -11.5% | viability increase [11] 0.97% | viability [12] 104% | viability [13] 105% | inhibition [14] 1.45% | RAM network inhibition [15] 5.81%
92.5%: viability [1]
98.2%: viability [6, 16]
103%: viability [6, 17]
